Columns and labels:
Test in all cases: DAPPL (digital affinity profiling via proximity ligation, sequencing); 10 mM Tris-HCl pH 7.5, 50 mM NaCl, 1 mM DTT, 4% glycerol, room temperature, 30 min; GST-TFs on glutathione beads, 16-mer random dsDNA library, 0.1% formaldehyde crosslink after washing; high values mean tight binding
FLI1 = target: T1, FLI1 (Homo sapiens, UniProt Q01543 1-452); settings: protein: recombinant; tags: N-terminal GST; dsDNA, one strand shown
T1 sequence: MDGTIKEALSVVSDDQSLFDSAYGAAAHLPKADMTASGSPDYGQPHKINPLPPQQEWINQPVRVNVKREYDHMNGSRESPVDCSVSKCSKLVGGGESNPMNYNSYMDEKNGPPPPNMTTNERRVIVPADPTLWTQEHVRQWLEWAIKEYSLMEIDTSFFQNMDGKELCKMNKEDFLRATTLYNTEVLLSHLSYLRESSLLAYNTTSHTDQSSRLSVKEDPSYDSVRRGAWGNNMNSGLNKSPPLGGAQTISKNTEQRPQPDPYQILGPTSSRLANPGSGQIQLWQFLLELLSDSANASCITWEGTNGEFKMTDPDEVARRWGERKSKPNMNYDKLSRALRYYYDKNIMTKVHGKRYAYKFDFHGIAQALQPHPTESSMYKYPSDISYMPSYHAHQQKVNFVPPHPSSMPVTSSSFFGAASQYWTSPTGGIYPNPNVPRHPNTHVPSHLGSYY
Outline: (§1)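 GST fusions of human transcription factors were expressed in yeast and captured with glutathione beads. Once given DNA barcodes and pooled alongside a tag-only sample, they were incubated for 30 min at room temperature with 200 nmole of a random double-stranded 16-mer DNA library in Tris/NaCl/DTT/glycerol buffer, then washed, crosslinked (0.1% formaldehyde), proximity-ligated, PCR-amplified and sequenced on an Illumina NextSeq500. The binding signal of each hexamer is its read frequency for a factor divided by its frequency for the tag-only sample.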

ELK1 = target: T2, ELK1 (Homo sapiens, UniProt P19419 1-428); settings: protein: recombinant; tags: N-terminal GST; dsDNA, one strand shown
T2 sequence: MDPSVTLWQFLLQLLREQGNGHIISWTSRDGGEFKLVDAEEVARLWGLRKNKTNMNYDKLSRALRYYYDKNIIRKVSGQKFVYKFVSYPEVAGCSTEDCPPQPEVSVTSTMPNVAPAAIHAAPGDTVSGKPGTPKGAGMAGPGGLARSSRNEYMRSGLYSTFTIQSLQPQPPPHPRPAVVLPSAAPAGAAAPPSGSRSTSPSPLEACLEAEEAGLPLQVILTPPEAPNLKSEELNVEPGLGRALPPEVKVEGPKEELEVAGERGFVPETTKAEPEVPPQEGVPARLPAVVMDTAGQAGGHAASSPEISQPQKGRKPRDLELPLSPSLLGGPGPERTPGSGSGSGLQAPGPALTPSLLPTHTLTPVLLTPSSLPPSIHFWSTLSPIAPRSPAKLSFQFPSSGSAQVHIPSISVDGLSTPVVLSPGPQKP
Outline: as §1

GABPA = target: T3, GABPA (Homo sapiens, UniProt Q06546 1-454); settings: protein: recombinant; tags: N-terminal GST; dsDNA, one strand shown
T3 sequence: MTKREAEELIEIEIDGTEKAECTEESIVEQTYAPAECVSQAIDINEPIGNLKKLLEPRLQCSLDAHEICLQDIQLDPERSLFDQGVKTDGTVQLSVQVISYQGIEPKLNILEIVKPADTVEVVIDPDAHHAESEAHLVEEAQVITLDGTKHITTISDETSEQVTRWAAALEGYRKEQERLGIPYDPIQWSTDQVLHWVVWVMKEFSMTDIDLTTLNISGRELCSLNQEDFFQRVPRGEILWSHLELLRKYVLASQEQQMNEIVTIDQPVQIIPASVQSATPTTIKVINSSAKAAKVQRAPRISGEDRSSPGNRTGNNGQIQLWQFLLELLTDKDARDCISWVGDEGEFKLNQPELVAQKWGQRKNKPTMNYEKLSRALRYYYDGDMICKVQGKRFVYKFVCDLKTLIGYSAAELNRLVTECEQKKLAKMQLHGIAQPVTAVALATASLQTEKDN
Outline: as §1

ERG = target: T4, ERG (Homo sapiens, UniProt P11308 1-479); settings: protein: recombinant; tags: N-terminal GST; dsDNA, one strand shown
T4 sequence: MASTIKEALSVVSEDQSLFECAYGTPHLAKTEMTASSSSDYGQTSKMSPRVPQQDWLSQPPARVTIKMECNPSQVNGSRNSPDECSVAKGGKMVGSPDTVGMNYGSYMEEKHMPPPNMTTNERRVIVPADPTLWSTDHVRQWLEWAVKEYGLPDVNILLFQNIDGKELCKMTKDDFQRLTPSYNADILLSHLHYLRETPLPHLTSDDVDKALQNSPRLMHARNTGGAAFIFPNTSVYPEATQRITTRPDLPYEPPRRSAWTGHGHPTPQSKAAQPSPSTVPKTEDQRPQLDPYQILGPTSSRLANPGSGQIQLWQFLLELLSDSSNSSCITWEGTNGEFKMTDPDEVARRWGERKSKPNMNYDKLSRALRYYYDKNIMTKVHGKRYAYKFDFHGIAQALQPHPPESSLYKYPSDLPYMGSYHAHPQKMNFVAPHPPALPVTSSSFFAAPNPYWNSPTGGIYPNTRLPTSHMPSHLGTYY
Outline: as §1

ELF1 = ELF1 (Homo sapiens, UniProt P32519 1-619); settings: protein: recombinant; tags: N-terminal GST; dsDNA, one strand shown
Chain of ELF1 (P32519 whole entry): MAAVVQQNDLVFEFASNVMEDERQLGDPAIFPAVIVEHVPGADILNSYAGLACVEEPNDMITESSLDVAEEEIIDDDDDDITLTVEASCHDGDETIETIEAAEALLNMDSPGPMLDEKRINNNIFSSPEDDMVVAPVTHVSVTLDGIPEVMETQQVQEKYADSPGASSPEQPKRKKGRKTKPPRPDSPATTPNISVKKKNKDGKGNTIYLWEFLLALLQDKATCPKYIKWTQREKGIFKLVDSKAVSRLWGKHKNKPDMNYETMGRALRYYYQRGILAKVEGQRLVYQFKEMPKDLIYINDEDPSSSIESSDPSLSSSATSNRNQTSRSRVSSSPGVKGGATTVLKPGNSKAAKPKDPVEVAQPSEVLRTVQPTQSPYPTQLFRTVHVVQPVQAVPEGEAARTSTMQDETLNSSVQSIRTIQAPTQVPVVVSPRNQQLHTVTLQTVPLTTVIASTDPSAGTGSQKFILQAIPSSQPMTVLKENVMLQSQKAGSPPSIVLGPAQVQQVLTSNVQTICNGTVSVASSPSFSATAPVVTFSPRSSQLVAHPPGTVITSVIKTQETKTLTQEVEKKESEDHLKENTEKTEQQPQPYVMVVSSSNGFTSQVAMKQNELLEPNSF
Outline: as §1

EHF = target: T5, EHF (Homo sapiens, UniProt Q9NZC4 1-300); settings: protein: recombinant; tags: N-terminal GST; dsDNA, one strand shown
T5 sequence: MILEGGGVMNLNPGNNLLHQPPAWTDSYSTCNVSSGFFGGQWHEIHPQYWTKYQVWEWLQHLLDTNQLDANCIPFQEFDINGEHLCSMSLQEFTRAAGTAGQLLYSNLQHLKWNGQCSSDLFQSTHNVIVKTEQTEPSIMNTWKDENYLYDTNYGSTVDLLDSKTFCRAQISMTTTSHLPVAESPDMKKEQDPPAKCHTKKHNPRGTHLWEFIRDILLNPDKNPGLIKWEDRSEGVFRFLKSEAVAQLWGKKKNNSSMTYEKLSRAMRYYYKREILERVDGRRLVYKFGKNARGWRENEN
Outline: as §1

SPI1 = SPI1 (Homo sapiens, UniProt P17947 1-270); settings: protein: recombinant; tags: N-terminal GST; dsDNA, one strand shown
Outline: as §1

SPIB = SPIB (Homo sapiens, UniProt Q01892 1-262); settings: protein: recombinant; tags: N-terminal GST; dsDNA, one strand shown
Chain of SPIB (Q01892 whole entry): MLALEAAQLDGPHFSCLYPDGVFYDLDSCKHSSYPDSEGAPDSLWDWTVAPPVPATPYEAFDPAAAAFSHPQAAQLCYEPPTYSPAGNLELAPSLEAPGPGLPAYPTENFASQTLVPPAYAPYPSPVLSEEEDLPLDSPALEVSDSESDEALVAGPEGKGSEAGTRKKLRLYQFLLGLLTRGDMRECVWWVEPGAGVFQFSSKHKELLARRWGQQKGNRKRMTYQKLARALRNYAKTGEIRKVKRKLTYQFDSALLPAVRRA
Outline: as §1

ELK3 = target: T6, ELK3 (Homo sapiens, UniProt P41970 1-407); settings: protein: recombinant; tags: N-terminal GST; dsDNA, one strand shown
T6 sequence: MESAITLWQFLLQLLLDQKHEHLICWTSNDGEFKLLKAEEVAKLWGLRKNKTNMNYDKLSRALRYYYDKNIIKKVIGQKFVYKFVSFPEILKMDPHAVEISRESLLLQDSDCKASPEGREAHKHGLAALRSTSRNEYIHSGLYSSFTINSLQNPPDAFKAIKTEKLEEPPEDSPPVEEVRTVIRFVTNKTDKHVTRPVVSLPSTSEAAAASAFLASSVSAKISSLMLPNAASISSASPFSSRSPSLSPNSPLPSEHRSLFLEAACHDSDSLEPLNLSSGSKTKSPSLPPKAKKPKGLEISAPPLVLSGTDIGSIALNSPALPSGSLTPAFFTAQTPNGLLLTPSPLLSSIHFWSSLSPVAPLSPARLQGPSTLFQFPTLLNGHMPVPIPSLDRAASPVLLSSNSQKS
Outline: as §1

FEV = target: T7, FEV (Homo sapiens, UniProt Q99581 1-238); settings: protein: recombinant; tags: N-terminal GST; dsDNA, one strand shown
T7 sequence: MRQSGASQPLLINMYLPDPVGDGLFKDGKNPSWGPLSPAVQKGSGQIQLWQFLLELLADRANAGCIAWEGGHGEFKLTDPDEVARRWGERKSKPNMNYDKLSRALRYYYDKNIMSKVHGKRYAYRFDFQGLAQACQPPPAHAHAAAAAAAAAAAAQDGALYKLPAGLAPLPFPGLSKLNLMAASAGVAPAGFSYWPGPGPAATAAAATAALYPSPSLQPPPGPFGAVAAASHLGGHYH
Outline: as §1

ETV5 = ETV5 (Homo sapiens, UniProt P41161 1-510); settings: protein: recombinant; tags: N-terminal GST; dsDNA, one strand shown
Chain of ETV5 (P41161 whole entry): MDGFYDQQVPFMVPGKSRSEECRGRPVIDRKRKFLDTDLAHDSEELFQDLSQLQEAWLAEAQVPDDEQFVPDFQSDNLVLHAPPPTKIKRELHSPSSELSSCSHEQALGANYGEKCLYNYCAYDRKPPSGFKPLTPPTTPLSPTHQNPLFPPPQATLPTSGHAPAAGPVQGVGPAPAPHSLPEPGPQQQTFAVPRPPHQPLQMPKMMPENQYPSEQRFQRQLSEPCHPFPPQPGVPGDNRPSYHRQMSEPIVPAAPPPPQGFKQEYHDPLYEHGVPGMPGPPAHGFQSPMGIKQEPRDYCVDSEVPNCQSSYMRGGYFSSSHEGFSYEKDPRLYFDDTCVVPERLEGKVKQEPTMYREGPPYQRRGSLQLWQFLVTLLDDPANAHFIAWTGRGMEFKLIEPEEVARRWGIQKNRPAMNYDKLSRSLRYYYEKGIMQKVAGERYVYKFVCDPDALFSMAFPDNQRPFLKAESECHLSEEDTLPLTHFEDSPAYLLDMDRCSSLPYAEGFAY
Outline: as §1

HSF1 = HSF1 (Homo sapiens, UniProt Q00613 1-529); settings: protein: recombinant; tags: N-terminal GST; chain copies: 3; dsDNA, one strand shown
Chain of HSF1 (Q00613 whole entry): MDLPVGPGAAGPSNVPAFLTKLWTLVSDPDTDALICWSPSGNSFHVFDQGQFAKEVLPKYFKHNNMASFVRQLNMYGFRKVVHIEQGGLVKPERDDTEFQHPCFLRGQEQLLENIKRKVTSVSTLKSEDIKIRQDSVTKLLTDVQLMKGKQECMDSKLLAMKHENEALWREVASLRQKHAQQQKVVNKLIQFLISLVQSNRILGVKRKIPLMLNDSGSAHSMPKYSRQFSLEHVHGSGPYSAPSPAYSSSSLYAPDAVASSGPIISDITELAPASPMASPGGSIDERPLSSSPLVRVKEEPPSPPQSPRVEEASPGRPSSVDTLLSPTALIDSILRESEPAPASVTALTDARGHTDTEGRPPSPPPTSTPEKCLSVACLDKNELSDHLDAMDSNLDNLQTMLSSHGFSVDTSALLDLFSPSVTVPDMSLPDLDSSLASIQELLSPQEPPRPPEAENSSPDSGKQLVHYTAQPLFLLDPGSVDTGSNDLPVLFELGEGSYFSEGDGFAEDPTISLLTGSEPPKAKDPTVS
Outline: as §1

SPIC = target: T8, SPIC (Homo sapiens, UniProt Q8N5J4 1-248); settings: protein: recombinant; tags: N-terminal GST; dsDNA, one strand shown
T8 sequence: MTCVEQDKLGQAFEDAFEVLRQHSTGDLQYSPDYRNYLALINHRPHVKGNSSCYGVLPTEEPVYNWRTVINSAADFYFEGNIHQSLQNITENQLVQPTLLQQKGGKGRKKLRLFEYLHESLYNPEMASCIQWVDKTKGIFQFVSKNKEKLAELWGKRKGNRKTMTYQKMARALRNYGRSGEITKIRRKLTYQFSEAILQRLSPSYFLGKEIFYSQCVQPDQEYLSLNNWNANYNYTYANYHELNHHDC
Outline: as §1

ELF4 = ELF4 (Homo sapiens, UniProt Q99607 1-663); settings: protein: recombinant; tags: N-terminal GST; dsDNA, one strand shown
Chain of ELF4 (Q99607 whole entry): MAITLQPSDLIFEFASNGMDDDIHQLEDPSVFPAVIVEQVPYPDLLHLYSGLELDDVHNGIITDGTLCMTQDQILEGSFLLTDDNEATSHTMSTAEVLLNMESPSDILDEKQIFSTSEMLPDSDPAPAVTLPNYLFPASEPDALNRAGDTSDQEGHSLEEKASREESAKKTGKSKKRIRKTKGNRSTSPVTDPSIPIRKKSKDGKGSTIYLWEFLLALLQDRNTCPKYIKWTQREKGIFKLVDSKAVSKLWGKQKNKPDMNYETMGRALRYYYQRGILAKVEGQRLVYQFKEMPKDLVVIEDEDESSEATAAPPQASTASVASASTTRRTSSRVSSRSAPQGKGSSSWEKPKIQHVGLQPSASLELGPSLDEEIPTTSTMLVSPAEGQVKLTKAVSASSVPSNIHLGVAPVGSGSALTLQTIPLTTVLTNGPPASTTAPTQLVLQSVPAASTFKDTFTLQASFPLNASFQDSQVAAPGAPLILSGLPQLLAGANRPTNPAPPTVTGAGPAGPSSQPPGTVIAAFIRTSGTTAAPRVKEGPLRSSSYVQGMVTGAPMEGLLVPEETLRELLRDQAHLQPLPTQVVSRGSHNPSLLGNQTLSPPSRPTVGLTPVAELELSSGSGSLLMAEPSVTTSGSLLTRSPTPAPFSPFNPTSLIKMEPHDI
Outline: as §1

ELK4 = target: T9, ELK4 (Homo sapiens, UniProt P28324-2 1-405); settings: protein: recombinant; tags: N-terminal GST; dsDNA, one strand shown
T9 sequence: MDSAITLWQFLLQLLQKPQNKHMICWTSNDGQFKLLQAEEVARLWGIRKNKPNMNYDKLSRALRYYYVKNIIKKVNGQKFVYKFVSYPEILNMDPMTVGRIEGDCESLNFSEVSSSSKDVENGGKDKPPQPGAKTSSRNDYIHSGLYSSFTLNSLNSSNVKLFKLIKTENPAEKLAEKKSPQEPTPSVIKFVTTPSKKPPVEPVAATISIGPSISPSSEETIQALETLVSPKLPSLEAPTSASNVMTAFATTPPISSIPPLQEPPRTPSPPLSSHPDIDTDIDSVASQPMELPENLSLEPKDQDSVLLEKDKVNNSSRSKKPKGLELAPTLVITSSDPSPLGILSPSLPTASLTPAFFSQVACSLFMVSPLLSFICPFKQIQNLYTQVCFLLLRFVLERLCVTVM
Outline: as §1

ETV2 = target: T10, ETV2 (Homo sapiens, UniProt O00321 1-342); settings: protein: recombinant; tags: N-terminal GST; dsDNA, one strand shown
T10 sequence: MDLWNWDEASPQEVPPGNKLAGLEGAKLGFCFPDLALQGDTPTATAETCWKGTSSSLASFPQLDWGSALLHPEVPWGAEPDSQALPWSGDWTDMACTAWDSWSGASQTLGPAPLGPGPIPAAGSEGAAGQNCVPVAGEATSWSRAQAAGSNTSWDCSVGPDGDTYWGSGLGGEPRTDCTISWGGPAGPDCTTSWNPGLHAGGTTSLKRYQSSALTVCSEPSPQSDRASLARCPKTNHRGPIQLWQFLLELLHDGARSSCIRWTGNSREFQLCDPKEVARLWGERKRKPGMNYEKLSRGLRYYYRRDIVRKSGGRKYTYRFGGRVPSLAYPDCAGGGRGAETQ
Outline: as §1

ELF3 = target: T11, ELF3 (Homo sapiens, UniProt P78545 1-371); settings: protein: recombinant; tags: N-terminal GST; dsDNA, one strand shown
T11 sequence: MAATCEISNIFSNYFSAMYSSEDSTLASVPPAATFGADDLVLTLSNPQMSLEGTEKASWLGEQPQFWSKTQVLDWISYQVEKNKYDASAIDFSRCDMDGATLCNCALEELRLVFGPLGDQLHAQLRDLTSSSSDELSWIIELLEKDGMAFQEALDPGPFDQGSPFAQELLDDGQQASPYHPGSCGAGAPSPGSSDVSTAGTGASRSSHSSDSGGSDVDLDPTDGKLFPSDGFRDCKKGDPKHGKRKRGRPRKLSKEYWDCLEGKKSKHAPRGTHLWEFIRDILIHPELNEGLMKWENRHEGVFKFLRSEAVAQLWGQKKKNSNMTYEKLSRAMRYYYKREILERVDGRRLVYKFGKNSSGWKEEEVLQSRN
Outline: as §1

CRX = CRX (Homo sapiens, UniProt O43186 1-299); settings: protein: recombinant; tags: N-terminal GST; dsDNA, one strand shown
Chain of CRX (O43186 whole entry): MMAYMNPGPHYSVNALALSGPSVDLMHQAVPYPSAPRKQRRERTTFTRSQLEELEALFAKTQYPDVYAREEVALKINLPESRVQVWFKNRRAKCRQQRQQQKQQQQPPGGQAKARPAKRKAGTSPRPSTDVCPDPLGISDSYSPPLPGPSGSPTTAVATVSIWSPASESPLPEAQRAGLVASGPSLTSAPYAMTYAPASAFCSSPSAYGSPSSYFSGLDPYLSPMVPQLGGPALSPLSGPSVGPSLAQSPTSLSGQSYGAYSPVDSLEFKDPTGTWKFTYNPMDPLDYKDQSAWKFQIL
Outline: as §1

ETV1 = ETV1 (Homo sapiens, UniProt P50549 1-477); settings: protein: recombinant; tags: N-terminal GST; dsDNA, one strand shown
Chain of ETV1 (P50549 whole entry): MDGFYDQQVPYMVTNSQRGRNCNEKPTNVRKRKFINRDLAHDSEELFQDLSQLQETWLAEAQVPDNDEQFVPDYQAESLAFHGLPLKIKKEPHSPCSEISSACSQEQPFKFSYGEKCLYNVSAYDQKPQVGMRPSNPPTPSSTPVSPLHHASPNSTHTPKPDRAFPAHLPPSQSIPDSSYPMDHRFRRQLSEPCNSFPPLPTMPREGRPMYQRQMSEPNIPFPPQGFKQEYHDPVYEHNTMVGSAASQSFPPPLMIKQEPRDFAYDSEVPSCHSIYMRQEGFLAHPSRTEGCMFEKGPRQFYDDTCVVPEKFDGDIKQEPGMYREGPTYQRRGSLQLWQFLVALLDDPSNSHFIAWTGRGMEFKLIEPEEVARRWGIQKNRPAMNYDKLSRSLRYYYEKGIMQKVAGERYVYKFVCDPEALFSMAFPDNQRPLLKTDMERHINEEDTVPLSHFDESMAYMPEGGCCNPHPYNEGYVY
Outline: as §1

Question: How did the binding signal (FLI1) turn out when TGATCT was run?
Answer: 1.21 fold enrichment (6-mer frequency, TF over GST control)

Question: And the binding signal (ELK1)?
Answer: 1.33 fold enrichment (6-mer frequency, TF over GST control)

Question: And the binding signal (GABPA)?
Answer: 1.18 fold enrichment (6-mer frequency, TF over GST control)

Question: What about the binding signal (ERG) of the same sequence?
Answer: 1.22 fold enrichment (6-mer frequency, TF over GST control)

Question: What about the binding signal (ELF1) of the same sequence?
Answer: 1.18 fold enrichment (6-mer frequency, TF over GST control)

Question: And the binding signal (EHF)?
Answer: 1.22 fold enrichment (6-mer frequency, TF over GST control)

Question: And the binding signal (SPI1)?
Answer: 1.15 fold enrichment (6-mer frequency, TF over GST control)

Question: And the binding signal (SPIB)?
Answer: 1.28 fold enrichment (6-mer frequency, TF over GST control)

Question: What about the binding signal (ELK3) of the same sequence?
Answer: 1.23 fold enrichment (6-mer frequency, TF over GST control)

Question: What about the binding signal (FEV) of the same sequence?
Answer: 1.12 fold enrichment (6-mer frequency, TF over GST control)

Question: And the binding signal (ETV5)?
Answer: 1.21 fold enrichment (6-mer frequency, TF over GST control)

Question: And the binding signal (HSF1)?
Answer: 1.66 fold enrichment (6-mer frequency, TF over GST control)

Question: What about the binding signal (SPIC) of the same sequence?
Answer: 1.19 fold enrichment (6-mer frequency, TF over GST control)

Question: What about the binding signal (ELF4) of the same sequence?
Answer: 1.16 fold enrichment (6-mer frequency, TF over GST control)

Question: What about the binding signal (ELK4) of the same sequence?
Answer: 1.37 fold enrichment (6-mer frequency, TF over GST control)

Question: And the binding signal (ETV2)?
Answer: 1.21 fold enrichment (6-mer frequency, TF over GST control)

Question: And the binding signal (ELF3)?
Answer: 1.25 fold enrichment (6-mer frequency, TF over GST control)

Question: And the binding signal (CRX)?
Answer: 1.86 fold enrichment (6-mer frequency, TF over GST control)

Question: And the binding signal (ETV1)?
Answer: 1.2 fold enrichment (6-mer frequency, TF over GST control)
